Screens: PubChem BioAssay, The Scripps Research Institute Molecular Screening Center
TR-FRET SRC-2 ct = counter-screen for PPARgamma SRC-2 recruitment agonists: TR-FRET artefact | stronger effect = higher value | TR-FRET ratio at 8 µM | actives 0.4% (n = 200,000) | AID 1049
PPARg SRC-3 ag = agonists of human PPARgamma SRC-3 coactivator recruitment. activation, % at 8 µM. biochemical PPARgamma/SRC-3 coactivator recruitment assay. P37231. actives 0.26% (n = 200,000); in the data active = activation above about 23%
Target sequence (P37231 whole entry, looked up): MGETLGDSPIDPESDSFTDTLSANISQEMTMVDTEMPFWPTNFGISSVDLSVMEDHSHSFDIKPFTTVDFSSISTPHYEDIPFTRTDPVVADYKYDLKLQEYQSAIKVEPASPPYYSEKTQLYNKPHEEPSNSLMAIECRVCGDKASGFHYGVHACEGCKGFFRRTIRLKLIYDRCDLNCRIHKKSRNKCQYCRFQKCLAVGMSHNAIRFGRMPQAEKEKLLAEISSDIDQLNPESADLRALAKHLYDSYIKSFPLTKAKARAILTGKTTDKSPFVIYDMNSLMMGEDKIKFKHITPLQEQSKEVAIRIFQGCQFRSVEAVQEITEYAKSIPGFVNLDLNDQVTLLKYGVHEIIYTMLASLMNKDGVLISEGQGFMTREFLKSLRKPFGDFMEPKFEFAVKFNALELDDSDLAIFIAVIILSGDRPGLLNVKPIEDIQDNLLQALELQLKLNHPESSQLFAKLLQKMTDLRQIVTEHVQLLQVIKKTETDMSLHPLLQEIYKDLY
SRC1 TRFRET art = TR-FRET artefact, counter-screen to PPARgamma/SRC-1 agonist assay | TR-FRET detection artefact counter-screen, emission ratio; stronger effect = higher value | TR-FRET ratio at 8 µM | actives 0.34% (n = 99,000) | AID 1051; in the data active = TR-FRET ratio above about 2300
SRC3 TRFRET art = TR-FRET artefact, counter-screen to PPARgamma/SRC-3 agonist assay | TR-FRET ratio at 8 µM | PPARgamma/SRC-3 format; stronger effect = higher value | actives 0.39% (n = 99,000) | AID 1048
PPARg SRC-2 ag = promotes SRC-2 coactivator recruitment by human PPARgamma; P37231; PPARgamma LBD-SRC-2 recruitment, biochemical; activation, % at 8 µM; actives 0.34% (n = 200,000); in the data active = activation above about 22%
PPARg SRC-1 ag = PPARgamma-driven SRC-1 recruitment agonism | P37231 | PPARgamma-SRC-1 coactivator recruitment biochemical assay | activation, % at 8 µM | actives 0.41% (n = 200,000) | AID 631; in the data active = activation above about 19%
PPARg SRC2 ag = human PPARgamma SRC-2 recruitment agonism, confirmation; shares compounds with PPARg SRC-3 ag; biochemical SRC-2 recruitment by PPARgamma; activation, % at 8 µM; actives 52% (n = 790); AID 1297; in the data active = activation above about 22%
PPARg SRC1 conf = confirmation of agonists of SRC-1 recruitment by human PPARgamma; activation, % at 8 µM; actives 43% (n = 790); shares compounds with PPARg SRC-3 ag; PPARgamma–SRC-1 coactivator recruitment biochemical assay; in the data active = activation above about 20%
PPARg SRC3 ag = human PPARgamma SRC-3 recruitment agonism, confirmation. shares compounds with PPARg SRC-3 ag. biochemical PPARgamma-SRC-3 coactivator recruitment, agonist mode. activation, % at 8 µM. actives 29% (n = 790). AID 1301; in the data active = activation above about 24%
Numbers stand for hits; i = inactive; nt = not tested or not shown. Most compounds without a hit are left out; they make up all but 0.9% or so of the library. Cut-off read from the data, not from the text of the source, unless noted: active = TR-FRET ratio above about 2000; inactive = the rest.

SMILES	TR-FRET SRC-2 ct	PPARg SRC-3 ag	SRC1 TRFRET art	SRC3 TRFRET art	PPARg SRC-2 ag	PPARg SRC-1 ag	PPARg SRC2 ag	PPARg SRC1 conf	PPARg SRC3 ag
CC(C)(C)NC(=O)NC(=O)CSc1cccc(C(F)(F)F)c1	i	i	i	i	i	i	nt	nt	nt
Cc1ccccc1OCCOc1ccccc1C=C(C#N)C#N	2050	i	i	2057	i	20	i	i	i
CC(C)C(c1nnnn1Cc1ccc(F)cc1)N1CCN(c2ccc(O)cc2)CC1 (stereo not drawn)	i	i	i	i	i	i	nt	nt	nt
O=C(CSc1ncnc2c1oc1ccccc12)Nc1cccc(Cl)c1	i	33.1	nt	nt	25.2	i	27.3	21.9	i
Cc1cc(C)nc(NS(=O)(=O)c2ccc(NC(=O)CSc3nc(-c4ccccc4)c(C#N)c(=O)[nH]3)cc2)n1	2049	i	i	2218	24	21	i	i	i
CCOC(=O)c1c(NC(=O)Cn2nc(C(F)(F)F)cc2C)sc(C)c1C	i	i	i	i	i	i	nt	nt	nt
CC(C)OC(=O)C(C)Nc1n[nH]c(=S)[nH]c1=O (stereo not drawn)	3006	45.1	3785	3327	66.2	71.3	98.2	73.8	63.5
Fc1ccc(-c2nnsc2Sc2ccccn2)cc1	3478	58	i	6319	145	i	34	35	i
CNc1nc(-c2c[nH]c3ccccc23)cs1	i	i	nt	nt	i	i	nt	nt	nt
CCCC(=O)N1N=C(c2ccccc2)CC1c1cn(C)c2ccccc12 (stereo not drawn)	i	i	i	i	i	i	nt	nt	nt
COc1ccccc1N(CC(O)Cn1ccnc1C)S(=O)(=O)c1ccccc1 (stereo not drawn)	i	i	i	i	i	i	nt	nt	nt
Cn1c(=O)cc(SCC(=O)Nc2ccccn2)c2ccccc21	2585	65.1	nt	nt	59.0	44.6	33.8	23.5	26.7
COc1ccc(OC)c(C2C(C(=O)c3cc4ccccc4o3)=C(O)C(=O)N2c2cc(C)on2)c1 (stereo not drawn)	2296	i	nt	nt	22	19	28	21	i
CC(C)COC(=O)C(C)Nc1n[nH]c(=S)[nH]c1=O (stereo not drawn)	i	i	i	i	i	i	nt	nt	nt
O=C(c1cc(COc2ccc(F)cc2Cl)on1)N1CCC(OCc2cccnc2)CC1	i	i	i	i	i	i	nt	nt	nt
N=C1c2ccccc2CN1NC(=O)COc1ccc(Cl)cc1	i	i	i	i	i	i	nt	nt	nt
COc1ccc(CCNC(=O)CN2C(=O)NC(C)(c3ccc([N+](=O)[O-])cc3)C2=O)cc1 (stereo not drawn)	i	i	i	i	i	i	nt	nt	nt
N#CC1=C2SCN(Cc3ccccc3)CN2C(=O)CC1c1cccs1 (stereo not drawn)	2063	26	nt	nt	23	i	23	i	i
O=C(O)c1ccccc1C(=O)Nc1ccc(S(=O)(=O)NC2CCCCC2)cc1	i	i	i	i	i	i	nt	nt	nt
CC(=O)Nc1ccc(N/C=C/C(=O)c2ccco2)cc1	i	i	nt	nt	i	i	nt	nt	nt
COCCNC(=O)CSc1cc(=O)n(C)c2cc(Cl)ccc12	2945	39.9	3701	2886	27.6	62.1	38.6	25.5	26.9
CCOC(=O)N1CCC(NC(=O)CSc2cc(=O)n(C)c3ccccc23)CC1	2545	48.1	nt	nt	48.7	47.0	40.2	26.2	25.2
CCOc1ccccc1NC(=O)c1cc(SC)ccc1Cl	i	i	i	i	i	i	nt	nt	nt
c1ccc(-c2nc(-c3cccs3)[nH]c2-c2ccccc2)cc1	i	i	nt	nt	i	25	23	i	i
CCCCCn1c(CN2CCN(C)CC2)nc2c1c(=O)n(C)c(=O)n2C	i	26	nt	nt	i	i	i	i	i
SMILES	TR-FRET SRC-2 ct	PPARg SRC-3 ag	SRC1 TRFRET art	SRC3 TRFRET art	PPARg SRC-2 ag	PPARg SRC-1 ag	PPARg SRC2 ag	PPARg SRC1 conf	PPARg SRC3 ag
CCOC(=O)c1ccc2c(c1)n(CC)c(C)[n+]2CC	i	i	i	i	i	i	nt	nt	nt
O=C(Nc1ccncc1)c1cncc(Br)c1	i	i	nt	nt	i	i	nt	nt	nt
CCO[C@H]1OC(C(=O)NC2CC2)=C[C@@H](c2csc3ccccc23)[C@@H]1CCCO	i	i	i	i	i	i	nt	nt	nt
NC(=O)c1ccc(C(F)(F)F)n(Cc2cccc(Cl)c2)c1=O	i	i	nt	nt	i	i	nt	nt	nt
COc1ccc(-c2oc3ncn4nc(COc5ccccc5)nc4c3c2-c2ccc(OC)cc2)cc1	i	i	nt	nt	i	i	nt	nt	nt
O=C(Nc1cccnc1)c1sc(Nc2ccccc2F)nc1-c1ccccc1	3029	31	3447	3407	48	50	68	50	46
CCOC(=O)CCC(NC(=O)c1ccc(NCN2C(=O)c3ccccc3C2=O)cc1)C(=O)OCC (stereo not drawn)	i	i	nt	nt	i	29.1	i	27.8	i
COc1ccc(/C=N/Nc2cn[nH]c(=O)c2Cl)cc1	i	i	i	i	i	i	nt	nt	nt
CCOC(=O)c1sc(=S)n(-c2ccccc2)c1SC	i	i	nt	nt	i	i	nt	nt	nt
CC(C)OC(=O)CNc1n[nH]c(=S)[nH]c1=O	4518	74	5153	4653	129	113	106	78	71
Cn1c(=O)cc(SCC(=O)NCc2ccco2)c2ccccc21	2082	38	nt	nt	36	28	33	22	i
Cc1cc2ccccc2n1CCNC(=O)c1ccc(S(=O)(=O)N2CCCCC2)cc1	3753	44	nt	nt	26	24	93	80	70
COc1cc(-c2nc(-c3ccccc3)c(-c3cccs3)[nH]2)cc(OC)c1OC	i	i	nt	nt	i	i	nt	nt	nt
COC(=O)c1sccc1-c1ccc(/C=N/OC(=O)c2ccccc2)o1	2291	47	nt	nt	56	31	56	49	40
O=C(O)[C@H]1CCCC[C@H]1C(=O)Nc1ccc(Nc2ccccc2)cc1	i	i	nt	nt	27	i	i	i	i
O=C(CSc1ncnc2c1oc1ccccc12)Nc1nc2ccccc2s1	i	39.2	nt	nt	i	29.9	44.1	31.4	27.6
O=C1C2C(C(=O)N1/N=C/c1cccc([N+](=O)[O-])c1)C1C=CC2C12CC2 (stereo not drawn)	i	i	i	i	i	i	nt	nt	nt
CCCCNC(=O)CSc1nc2ccccc2n1S(=O)(=O)c1ccc(Cl)cc1	i	i	i	i	i	i	nt	nt	nt
O=C(N=Nc1c(O)n(Cc2ccccc2)c2ccccc12)c1ccc(O)cc1	i	i	i	i	i	i	nt	nt	nt
COCCCN(CC(=O)Nc1ccc(N2CCOCC2)cc1)S(=O)(=O)c1ccccc1	i	i	i	i	i	i	nt	nt	nt
CNC(=S)N1N=C(c2ccc(C)cc2)CC1c1ccc(OC)cc1 (stereo not drawn)	i	i	nt	nt	i	i	nt	nt	nt
COc1ccccc1-n1c(SCC(=O)NC(C)(C)C)nc(O)cc1=O	i	i	nt	nt	i	i	nt	nt	nt
c1ccc(-c2nc3ccccc3s2)nc1	i	i	nt	nt	i	i	nt	nt	nt
COCCNC(=O)/C(C#N)=C/c1c(N2CC(C)OC(C)C2)nc2ccccn2c1=O (stereo not drawn)	i	i	i	i	i	i	nt	nt	nt
